Most compounds without a hit are left out; they make up all but 21% or so of the library.
RORg inh: inhibitors of mouse ROR gamma transcriptional activity; P51450; Drosophila S2 Gal4-RORgamma UAS-luciferase reporter, 20 h; Potency, µM (titrated, usually from 53.6 µM), inactives show at the highest dose activity change, negative = inhibition, most hits filed as inhibitors; hit rate 5.4% among 310,000; AID 2551; also: potency is read from the fitted curve at half-maximal effect; nearly all actives have a fitted effect of over 60% in size
Target sequence (P51450 whole entry, looked up, the tested form may be a part): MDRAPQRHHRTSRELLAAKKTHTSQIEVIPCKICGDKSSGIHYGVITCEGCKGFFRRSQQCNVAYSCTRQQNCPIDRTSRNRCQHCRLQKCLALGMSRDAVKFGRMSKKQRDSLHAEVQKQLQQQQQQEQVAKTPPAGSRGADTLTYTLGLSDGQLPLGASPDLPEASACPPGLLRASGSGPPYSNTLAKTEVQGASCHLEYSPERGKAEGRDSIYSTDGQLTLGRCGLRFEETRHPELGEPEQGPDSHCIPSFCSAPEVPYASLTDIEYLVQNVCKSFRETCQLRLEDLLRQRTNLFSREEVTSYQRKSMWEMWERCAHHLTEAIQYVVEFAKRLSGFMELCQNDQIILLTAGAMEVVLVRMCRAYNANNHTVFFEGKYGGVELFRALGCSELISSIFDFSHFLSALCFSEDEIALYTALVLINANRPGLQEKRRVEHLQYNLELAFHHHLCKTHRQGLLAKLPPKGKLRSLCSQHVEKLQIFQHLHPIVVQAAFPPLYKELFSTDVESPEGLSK
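A Gal4/UAS one-hybrid system in insect cells: metallothionein-promoter Gal4–ROR gamma fusion plus Photinus luciferase reporter. Copper sulfate 700 uM final, 20 hr ambient incubation, luminescent detection after 10 min with reagent.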
DT40 TDP1 no CPT: qHTS for Inhibitors of human tyrosyl-DNA phosphodiesterase 1 (TDP1): qHTS in cells in absence of CPT | AID 686978, 2013 | Potency, µM (top dose mostly 46.2 µM), inactives show top-dose activity change, negative = growth inhibition, hits mostly inhibitors | hit rate 15% among 420,000 | DT40 Tdp1-/- hTDP1 cells, no CPT, ATP luminescence, 48 h; also: potency is read from the fitted curve at half-maximal effect; nearly all actives have a fitted effect of over 55% in size
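Stably hTDP1-transfected Tdp1-null chicken DT40 cells were treated with library compounds minus camptothecin and grown for at least 48 hr at 37 °C, after which cellular ATP was quantified by luminescence.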
Gal4-VP16 FLuc: inhibits Gal4-VP16 luciferase reporter, ROR gamma counter-screen | hit rate 3.5% among 310,000 | Drosophila S2 Gal4-VP16 UAS-luciferase, luminescence, 20 h | Potency, µM (highest dose often 53.6 µM), for inactives: at the highest dose activity, negative = inhibition, most hits filed as inhibitors;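 also: Gal4-VP16 expression switched on by copper sulfate through the metallothionein promoter; potency is read from the fitted curve at half-maximal effect; nearly all actives have a fitted effect of over 50% in size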
DT40 TDP1 CPT: growth inhibition of DT40 Tdp1-/-;hTDP1 cells with camptothecin (screen for TDP1 inhibitors). chicken DT40 Tdp1-/-;hTDP1 cells + 20 nM CPT, ATP luminescence, 48 h. AID 686979. Potency, µM (series often up to 46.2 µM), inactives show at the highest dose activity change, negative = growth inhibition, most hits filed as inhibitors. hit rate 12% among 420,000; also: potency is read from the fitted curve at half-maximal effect; nearly all actives have a fitted effect of over 55% in size
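Chicken DT40 Tdp1-/- cells stably complemented with human TDP1 were seeded at 400 cells/well in medium containing 20 nM camptothecin, exposed to pin-transferred compounds, and grown at 37 °C for at least 48 hr. Viability was read as ATP luminescence.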
ELG1 repair inh: blocks ELG1-dependent DNA repair in HEK293T cells | AID 504467 | Potency, µM (highest dose often 46.1 µM), for the others: at the top dose activity change, negative = inhibition, hits mostly inhibitors | hit rate 2.3% among 330,000 | HEK293T ELG1-luciferase reporter, luminescence, 16 h; DNA damage induced by 5-fluorouridine; also: potency is read from the fitted curve at half-maximal effect; nearly all actives have a fitted effect of over 55% in size
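HEK293T cells expressing luciferase-tagged ELG1 (2,000/well) received 5-Fluorouridine plus compound or DMSO for 16 hr at 37 °C. Luciferase was read by ONE-Glo luminescence after 30 min at room temperature.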
IL1B secr inh: blocks inflammasome-driven IL-1 beta release; THP-1 LPS/ATP IL-1B secretion, AlphaLISA, 16 h; stronger effect = lower value; activity change, % at 57.5 µM; hit rate 4.7% among 360,000; in the data active = activity change below about -50%; inconclusive = mostly about -30% to -49%
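Secreted IL-1B measured by AlphaLISA bead assay after 16 h compound exposure of THP-1 cells; compounds (final up to 57.5 uM) added 1 h before LPS (250 ng/mL) and ATP (1.25 mM) stimulation; lower signal means less secretion.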
* marks the source's active call; other numbers are inactive results; ? = inconclusive; . = no result shown; [ ] = another dose, or the depositor's remark. Unless noted, calls follow the shape of the dose curve; as a rule, active = well fitted curve in the direction sought with a large enough effect; inconclusive = small, poorly fitted or top-dose-only effect, or another doubt; inactive = no such curve, though single readings can be large; an effect the other way counts as inactive or inconclusive. % is scaled to controls: 0 for no effect and ±100 for the full control effect.

SMILES	RORg inh	DT40 TDP1 no CPT	Gal4-VP16 FLuc	DT40 TDP1 CPT	ELG1 repair inh	IL1B secr inh
COc1ccccc1C1C(C(C)=O)=C(C)N=c2s/c(=C\c3cc(OC)c(OC)c(OC)c3)c(=O)n21 (stereo not drawn)	9%	21µM*	-3%	16µM*	23µM*	9
C/C(=N/NC(=O)C(C)n1nc(C)c([N+](=O)[O-])c1C)c1ccc(OCC(N)=O)cc1 (stereo not drawn)	17%	?	2%	?	8%	29
COc1ccc(-c2coc3c(C(=O)Nc4ccc(OC)nc4)cccc23)c(C)c1	.	21µM*	.	18µM*	.	-17
O=C(CN1CCN(c2ccc(O)cc2)CC1)Nc1ccc(S(=O)(=O)N2CCCC2)cc1	.	-25%	.	0%	?	19
COc1ccc(Cn2c(C(=O)O)c(CNCCc3cccs3)c3ccc(C)cc32)cc1	.	23µM*	.	?	.	.
CCc1ccc(OCC2c3cc(OC)c(OC)cc3CCN2C(=S)NCCOC)cc1 (stereo not drawn)	20%[10 µM]	?	-12%	?	23µM*	?
C[C@H](CO)N1C[C@H](C)[C@@H](CN(C)S(=O)(=O)c2ccccc2)Oc2c(NC(=O)Nc3ccc(C(F)(F)F)cc3)cccc2C1=O	.	16µM*	.	?	?	?
Cn1c(=O)c2nc(Cl)c(-c3ccccc3)nc2n(C)c1=O	-13%	?	-2%	2%	11%	-13
Cc1cccc(CN2CCN(C3CN(Cc4cn(Cc5ccccc5)nn4)S(=O)(=O)C3)CC2)c1 (stereo not drawn)	.	?	.	?	.	5
COCCCN(C(=O)Cc1csc(-c2cccc(Cl)c2)n1)c1c(N)n(Cc2ccccc2)c(=O)[nH]c1=O	.	?	.	?	?	11
CCc1ccccc1NC(=O)C1CCN(S(=O)(=O)c2cn(C)cn2)CC1	.	-9%	.	-1%	.	.
O=C(COc1ccc2ccccc2c1Br)Nc1cccnc1	22%	?	2%	16µM*	?	?
Cc1cc(Cl)ccc1NC(=S)NCc1ccccc1Cl	5µM*	26µM*	4µM*	?	1%	-5
CCC1CCCCN1C(=O)CCNC(=O)Cn1cnc2ccccc2c1=O (stereo not drawn)	22%	-4%	-6%	0%	-3%	12
CC1=C(C(=O)N(C(C)C)C(C)C)CC(CC(=O)NCCCCc2ccccc2)C(=O)N1Cc1ccc(C(C)(C)C)cc1 (stereo not drawn)	.	21µM*	.	23µM*	.	0
COc1ccccc1NC(=S)NC(=O)C1CC1	13µM*	-20%	?	1%	-8%	-10
Cc1ccc(CNc2ncnc3ccc(-c4c(C)noc4C)cc23)cc1	-42%	.	3%	.	.	.
Cc1ccccc1CNC(=O)Nc1ccc(Cl)cc1	.	-14%	.	?	?	22
COc1cc(-c2nc3sccn3c2Nc2cccc(C)c2)ccc1O	.	16µM*	.	?	.	.
CCCCNc1c2c3c(cccc3n(C)c1=O)C(=O)c1ccccc1-2	?	18µM*	0%	?	16µM*	10
CCc1noc(C)c1C(=O)N(CC)CC(=O)NCc1ccc(F)cc1	.	-14%	.	-13%	.	2
CC12CC(c3ccccc3O1)N(C(=O)c1ccco1)C(=S)N2c1ccc(F)cc1 (stereo not drawn)	10µM*	?	?	?	-5%	40
NC(=O)c1c(NC(=O)c2ccncc2)sc2c1CCCC2	40%	16µM*	1%	?	11%	-9
COC(=O)c1sc(-c2ccccc2)cc1NC(=O)c1cccc(Cl)c1	.	?	.	5%	.	.
O=C(N/N=C1/C[C@@H](O)[C@@H](O)[C@@H]2[C@H]3C(=O)N(c4ccc(F)cc4F)C(=O)[C@@H]3CC[C@H]12)OCc1ccccc1	0%[10 µM]	.	-4%[10 µM]	.	.	.
CCC(=O)Nc1nnc(S(=O)(=O)N(C)Cc2ccc(Cl)cc2)s1	.	-10%	.	3%	.	.

Bioassay records as filed in PubChem BioAssay.
